In the library only some 2.3% were active in any assay of this set; here they are far more common.
FID counter: compounds displacing fluorescent DNA intercalator, primary screen, artefact control for HCV NS3 helicase inhibitor project, biochemical, FID fluorescence. DNA fluorescent intercalator displacement. inhibition, % at 7.9 µM. 0.17% of 290,000 active. AID 1845, 2009; in the data active means inhibition above about 37%;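 further: higher means more ethidium bromide displaced from hairpin DNA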
PfM18AAP inh: PfM18AAP inhibitors, malaria aminopeptidase, primary screen, biochemical, QFRET, recombinant enzyme | H-Glu-NHMec fluorogenic cleavage | 1.2% of 290,000 active | inhibition, % at 7.35 µM | M18 aspartyl aminopeptidase (Plasmodium falciparum 3D7);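 active means inhibition above the campaign mean inhibition over all tested compounds plus 3 SD, cut at about 28% in these data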
Rce1 inh: yeast Rce1p protease inhibitors, primary screen, biochemical, fluorescence, cell-free homogeneous; yeast membranes, quenched prenylated peptide cleavage fluorescence; calls only; 0.27% of 290,000 active; AID 2563, 2010;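 active means fall in fluorescence gain of 50% or more versus controls, with final raw signal at or below 3038400; inconclusive means same 50% fall but final raw signal above 3038400; inactive means fall in fluorescence gain under 50%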
Kir21 inh: inhibitors of mouse Kir2.1 inward-rectifier potassium channel. Inward rectifier potassium channel 2 (Mus musculus), P35561. HEK293-Kir2.1, FluxOR thallium flux fluorescence; hits give low values. B-score at 10 µM. 0.85% of 310,000 active. AID 1672, 2009;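 active means fluorescence ratio B-score at or below minus 3 SD of library scores, with starting-brightness B-score within 2 SD, cut at about -4.2 in these data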;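 further: channel flux triggered by added potassium and thallium sulfate stimulus; B-score of peak minus minimum fluorescence over baseline after thallium stimulus; more negative B-score means stronger Kir2.1 block with less thallium influx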
Target sequence (P35561 whole entry, looked up): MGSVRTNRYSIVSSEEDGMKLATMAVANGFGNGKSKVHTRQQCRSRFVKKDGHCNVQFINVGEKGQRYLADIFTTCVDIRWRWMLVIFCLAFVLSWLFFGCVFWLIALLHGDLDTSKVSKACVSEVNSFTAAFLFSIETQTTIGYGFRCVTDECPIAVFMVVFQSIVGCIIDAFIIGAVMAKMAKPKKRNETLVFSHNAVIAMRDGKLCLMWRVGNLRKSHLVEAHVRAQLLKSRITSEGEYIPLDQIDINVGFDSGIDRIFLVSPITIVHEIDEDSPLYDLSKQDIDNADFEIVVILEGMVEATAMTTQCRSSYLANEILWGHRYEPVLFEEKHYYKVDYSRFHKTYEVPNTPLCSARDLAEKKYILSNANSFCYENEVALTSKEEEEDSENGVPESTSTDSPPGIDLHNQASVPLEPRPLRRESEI
Each line names hits and unclear results; the compound was inactive in the other large screens.

CN(C)c1ccc(N/C=C/C(=O)C(C)(C)C)cc1	none
CCc1ccc(N=C2NC(=O)/C(=C/c3cc(OC)c(O)c(OC)c3)S2)cc1	PfM18AAP inh 28.0
CCOC(=O)N1CCN(C2CCCN(C(=O)c3cccc(Cl)c3)C2)CC1 (configuration not stated)	none
C=CCn1cc(C(=O)NCCCN(CC)CC)c(=O)c2cc(S(=O)(=O)N3CCC(C)CC3)ccc21	none
Cc1cc(N2CCCCC2)nc(NCc2ccccc2)n1	Kir21 inh -6.7
Cc1cccc(-c2nc(S(=O)(=O)c3ccc(F)cc3)c(NCCCN3CCOCC3)o2)c1	none
O=C(Nc1cccc(Cl)c1)c1ccccc1NC(=O)C1CCCCC1C(=O)O (configuration not stated)	none
O=C(NCc1ccccc1)c1ccc(S(=O)(=O)N2CCCC2)cc1	none (no result: Rce1 inh)
COc1ccccc1-c1nnc(C2CCN(S(=O)(=O)c3ccccc3[N+](=O)[O-])CC2)o1	none
COc1ccc(C2=C(C=O)Cc3ccccc3O2)cc1	none (no result: FID counter, PfM18AAP inh)
O=C(c1cn(-c2ccccc2)nc1-c1cccs1)N1CCN(c2ccccc2)CC1	Rce1 inh active
COC(=O)c1[nH]c2ccc(C)cc2c1NS(=O)(=O)c1ccc(F)c(C)c1	none
C/C(=N\NC(=O)c1c(C)nc2ccccn12)c1ccc(O)cc1O	PfM18AAP inh 29.2
O=C(c1cnc2n(c1=O)CCS2)N1CCN(C(c2ccccc2)c2ccc(Cl)cc2)CC1 (configuration not stated)	Rce1 inh active
c1ccc2[nH]c(CCCCc3nc4ccccc4[nH]3)nc2c1	none
COc1c(O)cccc1[C@H](O)C1CCN(CCc2ccc(F)cc2)CC1	none (no result: FID counter, PfM18AAP inh)
COC(=O)CCC(=O)OC1(C)C(=O)C=C2C=C(C3CC3)OC=C2C1=O (configuration not stated)	none (no result: FID counter, PfM18AAP inh)
CCOC(=O)c1c(-c2ccccc2)oc2ccc(OCC(O)CN(C)C)cc12 (configuration not stated)	Kir21 inh -7.77
COc1ccc(C(CNC(=O)c2oc3ccc(F)cc3c2C)N2CCCCC2)cc1 (configuration not stated)	none
O=C1CSC(=S)N1c1cccc(O)c1	none
Cn1c(SCc2ccccc2F)nnc1-c1ccccn1	none (no result: Rce1 inh)
Clc1ccc(OCCCCCN2CCCC2)c(Br)c1	none
CC(C)(C)c1ccc(C(=O)C2CCCN(C(=O)CCn3cncn3)C2)cc1 (configuration not stated)	none
COc1ccc(CNC(=O)c2ccccc2C(=O)O)cc1	none
COc1ccc(CCNC(=O)C2CCC(C(C)(C)C)CC2)cc1OC (configuration not stated)	Kir21 inh -9.09
NNC(=O)c1cc2c(s1)CCCCCC2	none
Cc1cc(N2CCOCC2)nc2ccc(NC(=S)NCCN(C)C)cc12	FID counter 52
CCO[C@@H]1OC(C(=O)N2CCN(Cc3ccccc3)CC2)=C[C@H](c2ccccc2)[C@H]1CCCO	Rce1 inh active
CC(C)CN(C(=O)CN(C)C(=O)c1ccco1)c1c(N)n(CC(C)C)c(=O)[nH]c1=O	none (no result: FID counter, PfM18AAP inh)
Cc1cccc(NC(=O)c2sc3nc(N)c(C#N)cc3c2N)c1	PfM18AAP inh 28
CC(OC(=O)c1ccc(Cl)c(S(N)(=O)=O)c1)C(=O)NCc1ccc2c(c1)OCO2 (configuration not stated)	none (no result: FID counter, PfM18AAP inh)
Cc1nc(SCC(=O)NCCc2ccc(Cl)cc2)nc(C)c1C	Kir21 inh -5
COc1ccccc1N1CCN(C2CCCN(C(=O)CCC(=O)N(C)C)C2)CC1 (configuration not stated)	none
CC[n+]1c(/C=C/Nc2ccccc2)sc2ccccc21	PfM18AAP inh 30.4
Cc1ccc(OCCCCN2CCC(C)CC2)c(Br)c1	Kir21 inh -6.01
O=[N+]([O-])c1ccc(S(=O)(=O)c2ccccc2)nc1	Kir21 inh -8.1
Cc1cc(=O)oc2cc(OC(=O)c3ccco3)ccc12	Kir21 inh -12
Cc1ccc(C(=O)C[n+]2cc(-c3ccc(C)cc3)n3c2CCCCC3)cc1	FID counter 39
CCc1c(C)sc(NC(=O)Cc2ccccc2C)c1C(=O)N1CCOCC1	none
CC(C)C1Nc2ccc(C(=O)NC3CCCCC3)cc2NC1=O (configuration not stated)	none
Cc1ccc(S(=O)(=O)NCCNc2ccccc2[N+](=O)[O-])cc1	Kir21 inh -4.3
COCCn1nnnc1C(c1cc2cc(OC)c(OC)cc2[nH]c1=O)N1CCN(c2ccc(O)cc2)CC1 (configuration not stated)	PfM18AAP inh 28
COc1ccc2[nH]c(C)c(C(=O)CN3CCN(C/C=C/c4ccccc4)CC3)c2c1	FID counter 39
CCOc1cc(/C=C2\COc3ccccc3C2=O)ccc1OCC(=O)N(C)C	Kir21 inh -4.3
C/C(=N\N=C(N)N)c1cccc(Cl)c1	none
CCOC(=O)N1CCN(S(=O)(=O)N2CCCC(C(=O)NCc3cccc(OC)c3)C2)CC1 (configuration not stated)	none
COc1cc(/C=C2/C(=O)NN(c3cccc(C)c3)C2=O)ccc1OC(=O)c1ccco1	Kir21 inh -6.1
CCCN(Cc1ccco1)S(=O)(=O)c1ccc(OC)c(OC)c1	Kir21 inh -4.9
CCC(=O)Nc1nc(C)c(-c2csc(Nc3cccc(C(=O)O)c3)n2)s1	none
CNCCOc1ccccc1OC(C)C	none
CCCN1CCN(C(=S)Nc2ccc3nc(N4CCN(CC)CC4)cc(C)c3c2)CC1	FID counter 50.0
O=C(CCSc1ccccc1)Nc1nccs1	none
COc1cccc(NC(=S)Nc2ccc(O)cc2)c1	PfM18AAP inh 35.1
Cc1ccc(C)c(NC(=S)NCCc2ccc(F)cc2)c1	Kir21 inh -4.5
O=C(CSc1ccc(Br)cc1)Nc1ccccc1N1CCOCC1	none
C/C(=N\NC(=O)c1ccc(Br)cc1)c1cccc(NC(=O)c2cccnc2)c1	Rce1 inh active
COc1ccccc1C(=O)OCc1nc(N)nc(Nc2ccccc2C)n1	Kir21 inh -5.2
COc1cc(OC)cc(C(=O)NCC2CCCN(C(=O)c3csc(C(C)C)n3)C2)c1 (configuration not stated)	none
CCc1ccc(C(C(=O)NC2CCCC2)N(Cc2cccnc2)C(=O)c2csnn2)cc1 (configuration not stated)	none
COc1ccc(-c2noc(CCC(=O)NCCc3ccccc3)n2)cc1	none
CC(C)c1c(C(=O)N/N=C/c2c[nH]c3ccccc23)nnn1-c1nonc1N	Rce1 inh active
Cc1ccc(OCCCCCCN2CCNCC2)c(Br)c1	Kir21 inh -5.63 (no result: FID counter, PfM18AAP inh)
COc1ccc(NC(=O)c2ccco2)cc1NC(=O)c1cccc(F)c1	none
COc1ccc(C(=O)NCC(=O)OCC(=O)Nc2cccc(S(=O)(=O)N3CCCC3)c2)cc1	none
O=S(=O)(NCCSc1ccc(Cl)cc1)c1ccc2c(c1)OCCO2	Kir21 inh -5.38
C=CCn1c(SCC(=O)NCC2CCCO2)nc2c([nH]c3ccccc32)c1=O (configuration not stated)	none
Cc1ccc(C2CC(=O)NC(SCc3ccccc3)=C2C#N)cc1 (configuration not stated)	Kir21 inh -4.3 (no result: Rce1 inh)
CC(=O)Nc1ccc(S(=O)(=O)NC(C)C(=O)NCCc2ccc(F)cc2)cc1 (configuration not stated)	none
COc1cc(C(=O)COC(=O)c2cc([N+](=O)[O-])ccc2N2CCOCC2)ccc1OC(F)F	none (no result: FID counter, PfM18AAP inh, Rce1 inh)

Source: PubChem (several laboratories)
